# Screens from PubChem.
# IL1B secr inh: inflammasome signaling inhibition, IL-1 beta readout | THP-1 LPS/ATP IL-1B secretion, AlphaLISA, 16 h; hits give low values | activity change, % at 57.5 µM | 360,000 tested, 4.7% active | AID 743279; in the data active means activity change below about -50%; inconclusive means mostly about -30% to -49%; further: on the % scale 0 is the no-effect control and ±100 the full control effect
#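 THP-1 cells pretreated 1 hr with compounds (up to 57.5 uM final), then stimulated with LPS (250 ng/mL final) plus ATP (1.25 mM final); secreted IL-1B measured by AlphaLISA after 16 hr, decreased signal indicating inhibition.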
# Chronic BCR inh: blocks chronic active B-cell receptor signaling | 340,000 tested, 0.05% active | Potency, µM (top dose mostly 46.1 µM), without a hit: at the highest dose activity change, negative = inhibition, actives largely listed as inhibitors | ABC-DLBCL IkBa-CBG/CBR reporter, luminescence ratio, 4 h; active means well fitted inhibition curve with a large enough effect in the signal ratio, with a control signal flat, not every such curve was filed as active; inconclusive means small, poorly fitted or top-dose-only effect, or effect the other way, or a change in a side signal; the % refers to the signal ratio;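 further: potency means the concentration at half of the fitted maximal effect; plate controls were basal doxycycline-induced cells for no effect and cells given 10 µM MG132 for full effect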
#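 Cell line TMD8 (human ABC DLBCL), stably expressing tet-inducible CBG68-IkBa fusion and CBR; IMDM/0.5% FBS; cpd up to 46 uM; dox induction, 4 h, 37C/5% CO2; dual luminescence; green/red ratio; MG132 control.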
# DT40 TDP1 CPT: DT40-hTDP1 cell growth loss with CPT | AID 686979 | 420,000 tested, 12% active | Potency, µM (highest dose often 46.2 µM), for the others: at the highest dose activity change, negative = growth inhibition, most hits filed as inhibitors | chicken DT40 Tdp1-/-;hTDP1 cells + 20 nM CPT, ATP luminescence, 48 h; further: potency means the concentration at half of the fitted maximal effect; on the % scale 0 is the no-effect control and ±100 the full control effect; nearly all actives have a fitted effect of over 55% in size
#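 Chicken DT40 Tdp1-/- cells complemented with human TDP1, 400 cells/well, exposed to compounds plus 20 nM camptothecin for at least 48 h at 37 C; viability read as ATP content by CellTiter-Glo luminescence.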
# SW480 rerep: induces DNA re-replication in SW480 colon adenocarcinoma cells; SW480 DNA re-replication, Hoechst DNA content imaging, 48 h; Potency, µM (doses to about 46.1 µM), inactives show top-dose re-replication activation, usual class: activators; 340,000 tested, 1.8% active; AID 624297; further: potency means the concentration at half of the fitted maximal effect; % of control where 0% means no effect; nearly all actives have a fitted effect of over 55% in size
#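 SW480 cells exposed to compounds for 48 hr at 37 C, 5% CO2, then Hoechst-stained 40 min. Nuclear DNA content imaged by fluorescence scanning (405 nm excitation, 500-530 nm emission); re-replication scored as increased high-intensity nuclei.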
# MCF10A rerep: DNA re-replication induction in MCF 10a cells. MCF 10A DNA re-replication, Hoechst nuclear intensity, 48 h. Potency, µM (doses to about 46.1 µM), for the others: at the top dose activity, positive = re-replication, usual class: activators. 350,000 tested, 2.9% active. AID 624296; further: potency means the concentration at half of the fitted maximal effect; % of control where 0% means no effect; nearly all actives have a fitted effect of over 50% in size
# DT40 TDP1 no CPT: qHTS for Inhibitors of human tyrosyl-DNA phosphodiesterase 1 (TDP1): qHTS in cells in absence of CPT; DT40 Tdp1-/- hTDP1 cells, no CPT, ATP luminescence, 48 h; Potency, µM (doses to about 46.2 µM), without a hit: top-dose activity change, negative = growth inhibition, most hits filed as inhibitors; 420,000 tested, 15% active; further: potency means the concentration at half of the fitted maximal effect; on the % scale 0 is the no-effect control and ±100 the full control effect; nearly all actives have a fitted effect of over 55% in size
#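 Chicken DT40 Tdp1-/- cells complemented with human TDP1, screened without camptothecin (DMSO vehicle only), 400 cells/well. Compounds pin-transferred, cells incubated at 37 °C for at least 48 hr. Growth read as ATP-dependent luminescence (CellTiter-Glo, 30 min at RT).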
# * = called active by the depositor; ? = inconclusive; / = no result shown; [ ] = remark or other dose. Hits are enriched below; roughly 19% of the tested compounds scored in any of these assays. Unless noted, the call rests on the fitted dose curve; in most records, active means well fitted curve in the direction sought with a large enough effect; inconclusive means small, poorly fitted or top-dose-only effect, or another doubt; inactive means no such curve, though single readings can be large; an effect the other way counts as inactive or inconclusive.
SMILES,IL1B secr inh,Chronic BCR inh,DT40 TDP1 CPT,SW480 rerep,MCF10A rerep,DT40 TDP1 no CPT
CCCN(CCC)C(=O)Cn1c(=O)n(-c2ccc(OC)cc2OC)c(=O)c2c3c(sc21)CCC3,/,/,-3%,/,/,?
Cc1cc(C(=O)NC2CCCCCC2)c2ccccc2n1,5,4%,-14%,25%,-1%,-12%
CCn1c(=O)c2cc(C(=O)NCc3ccc(F)cc3Cl)sc2c2ccccc21,/,/,1%,/,/,-1%
Cc1ccc(N(Cc2ccccc2)C(=O)c2cccc(S(=O)(=O)N3CCN(C)CC3)c2)cc1,-18,7%,?,3%,20%,?
Cc1ccc(C2=NN(C(=O)CSc3nccn3C)C(c3ccco3)C2)cc1 (stereo not drawn),?,2%,21µM*,12µM*,?,21µM*
O=C(CSc1nnc(-c2ccc(F)cc2)c2ccccc12)Nc1ccccc1,-61*,?,?,3%,-4%,?
Cn1cc(C(=O)NCc2ccc(Cl)cc2)c(=O)c2cc(S(=O)(=O)N3CCCCCC3)ccc21,/,/,?,/,/,16µM*
CC(=O)N1CCN=C1SCc1cccc(C)c1,-14,?,-20%,-11%,-2%,-20%
Cc1nn(Cc2ccc(Cl)c(Cl)c2)c(C)c1NC(=O)c1noc2c1CCc1ccccc1-2,/,/,5.8µM*,/,/,5.8µM*
CCOc1ccc(CN2C(=O)c3ccccc3Sc3ccc(C(=O)NCc4ccc(C)cc4)cc32)cc1,/,/,8%,/,/,-21%
Cc1cc2nc3n(c2cc1C)CC1CC(C(=O)NCc2cccc(Br)c2)N(C)C31 (stereo not drawn),-6,-2%,-21%,?,6%,-27%
Cc1ccc(S(=O)(=O)c2nc(-c3cccc(C)c3)oc2N2CCCCC2)cc1,/,/,?,/,/,23µM*
Cc1cc(F)c(F)c(C(=O)N2CCC(C)CC2)c1Cl,10,-6%,2%,-8%,3%,35%
CN(C)CCN(C(=O)/C=C/c1cccs1)c1nc2ccc(F)cc2s1,-66*,?,21µM*,?,16%,18µM*
Cc1ccc(C(=O)Nc2cccc(NC(=O)CN3CCCCC3)c2)cc1,-7,?,?,-19%,?,?
NS(=O)(=O)c1ccc(CCNC(=O)Cn2c(=O)c3cccn3c3ccc(F)cc32)cc1,/,/,9%,/,/,-15%
CCCn1nc(NC(=O)c2ccco2)c2cc3cc(C)ccc3nc21,0,4%,?,18µM*,0%,?
Cc1ccccc1NC(=O)c1ccc(NS(=O)(=O)c2cc(C(C)(C)C)cc(C)c2C)cc1,-20,-2%,?,-5%,?,15µM*
CCOc1ccc(CNC(=O)c2ccc(Sc3ccc(Cl)cc3)c(NC(C)=O)c2)cc1OC,?,-3%,?,5%,19%,21µM*
CCN=c1sc(C(=O)NCCc2ccccc2)cc(=O)n1CC,-10,?,?,?,?,18µM*
COc1cc(CNc2ccc(N3CCCC3)cc2)ccc1OCc1ccccc1F,-20,?,3.7µM*,?,?,4.6µM*
O=C(Cc1ccc(Cl)cc1)Nc1ccccc1N1CCOCC1,11,12%,?,5%,27%,16µM*
c1cnc2ccc(-c3ccc4ncccc4c3)cc2c1,?,?,?,21%,-8%,4.1µM*
CC(C)(C)Cc1nnc(NC(=O)CCc2ccccc2)s1,-1,5%,-11%,2%,-1%,-18%
CC[C@]12c3[nH]c4ccccc4c3CCN1C(=O)C(CC(=O)NCCCN(C)C)C[C@@H]2C(=O)N1CCN(C(=O)c2ccco2)CC1 (stereo partly drawn),-2,-2%,-3%,14%,23%,-3%
CCOC(=O)c1cccc2c1-c1ccccc1/C2=N/O,-54*,-7%,-16%,2%,12%,-18%
